The record followed here is ChEMBL document CHEMBL3433997, “St. Jude Leishmania screening dataset” (2016).

Values joined by “and” are separate entries in the source; they are usually repeats but may differ in a detail not shown here. Equal values may be shown once.

What all share (format): functional
In test [1] the target is Solute carrier family 2, facilitated glucose transporter member 1 (Homo sapiens) (UniProt P11166). Description: ST_JUDE_LEISH: Cytotoxicity at 2uM final concentration against transgenic Leishmania Mexicana promastigotes LmGLUT1 that are glucose transport deficient and complemented with the human glucose transporter GLUT1. Activity is measured by DNA content using SYBR green in vitro.

The target in test [2] is Hexose transporter 1 (Plasmodium falciparum) (UniProt O97467). Description: ST_JUDE_LEISH: Cytotoxicity at 2uM final concentration against transgenic Leishmania Mexicana promastigotes LmPfHT that are glucose transport deficient and complemented with the Plasmodium falciparum hexose transporter. Activity is measured by DNA content using SYBR green in vitro.
The target of test [3] is Glucose transporter (Leishmania mexicana) (UniProt O61059). As to the kind of experiment: ST_JUDE_LEISH: Cytotoxicity at 2uM final concentration against transgenic Leishmania Mexicana promastigotes LmGT2 that are glucose transport deficient and complemented with the L. Mexicana glucose transporter 2. Activity is measured by DNA content using SYBR green in vitro.

Solute carrier family 2, facilitated glucose transporter member 1 (Homo sapiens), sequence (P11166 whole entry): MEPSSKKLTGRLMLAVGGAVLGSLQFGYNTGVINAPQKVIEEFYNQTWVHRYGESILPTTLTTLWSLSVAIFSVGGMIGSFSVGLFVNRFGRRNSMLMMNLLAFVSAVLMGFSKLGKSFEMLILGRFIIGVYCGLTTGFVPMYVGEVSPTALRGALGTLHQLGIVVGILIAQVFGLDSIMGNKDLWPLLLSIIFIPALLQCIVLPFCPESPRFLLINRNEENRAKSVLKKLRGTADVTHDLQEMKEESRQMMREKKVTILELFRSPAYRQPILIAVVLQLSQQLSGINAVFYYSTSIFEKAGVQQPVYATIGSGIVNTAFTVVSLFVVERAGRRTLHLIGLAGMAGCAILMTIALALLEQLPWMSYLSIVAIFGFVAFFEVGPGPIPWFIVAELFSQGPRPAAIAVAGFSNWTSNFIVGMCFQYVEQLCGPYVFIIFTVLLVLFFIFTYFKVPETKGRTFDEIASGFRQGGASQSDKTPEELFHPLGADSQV

By inhibition is commonly meant the change of the read-out against control, counted positive when it falls. For `O=C(Cn1c(CCc2cccc(F)c2F)nc(=O)c2cccnc21)N(Cc1ccc(-c2ccc(C(F)(F)F)cc2)cc1)C1CCN(C2CCOCC2)CC1`, the inhibition in test [1] stood at 2.69%; in test [2], 1.35%; in test [3], 1.43%.

For the compound `CN1CCN(c2ccnc3ccc(NC(=O)Cc4ccc5ccccc5c4)cc23)CC1`, the inhibition in test [1] was 0.96%; in test [2], 2.53%; in test [3], 2.12%.

Take `O=C(Nc1ccc(-c2nc3ccccc3[nH]2)cc1)c1ccc(-c2cccc([N+](=O)[O-])c2)o1`: the inhibition in test [1] is -1.84%; in test [2], -0.42%; in test [3], -3.21%.

Take `O=C(Nc1ccnc2ccccc12)NC1CCN(Cc2ccccc2)CC1`: the inhibition in test [1] amounted to 3.42%; in test [2] it was 3.28%; in test [3] it was 3.89%.

Take `FC(F)(F)c1cc(Nc2ccc(Oc3ccccc3)cc2)c2cc(-c3ccncc3)ccc2n1`: the inhibition was -0.25% in test [1], 0.41% in test [2] and -0.05% in test [3].

Consider `NC1=NC(c2ccccc2)(c2cccc(O)c2)C(=O)N1CCCc1ccccc1` (stereo unspecified), for which the inhibition in test [1] was 10.4% and 2.82%; in test [2], 10.4% and 1.45%; in test [3], 6.85% and 0.63%.

Turning to `c1csc(-c2nc(N3CCCC3)ncc2-c2ccsc2)n1`, the figures for the inhibition in test [1], in test [2] and in test [3] were 0.85%, -0.18% and 1.26%, respectively.

With `COc1ccc2c(=O)c3ccc(OC)cc3[nH]c2c1`, the inhibition in test [1] is 1.08%; in test [2], -2.12%; in test [3], -0.67%.

For `O=C(N[C@H]1CCN(Cc2ccc(OCCN3CCCC3)c(Cl)c2)C1)c1ccc(Cl)c(Cl)c1`, the inhibition in test [1] was 8.03%; in test [2] it was 16.6%; in test [3] it was 6.8%.

Regarding `CCc1cn2c3c(cc(C(=O)N[C@@H](Cc4ccccc4)[C@H](O)CNCC(C)C)cc13)N(C)S(=O)(=O)CC2`, the inhibition in test [1] is 3.97%; in test [2], 4.71%; in test [3] it was 3.3%.

As to `COc1ccc(NC(=O)c2ccc(C=Cc3ccc(C(F)(F)F)cc3)cc2)cc1N1CCN(C)CC1`, the results for the inhibition in test [1], in test [2] and in test [3] were 0.43%, 0.25% and -0.41%, respectively.

Regarding `CN1CCN(CCCN(Cc2cccc(-c3cccc(CNC4CCCC4)c3)c2)C(=O)/C=C/c2ccccc2)CC1`, the values for the inhibition in test [1], in test [2] and in test [3] were -1.1%, -0.02% and -2.44%, respectively.
